Assay outcomes as filed in PubChem BioAssay.
Shown are actives, neighbours in structure and some others; about 12% of the full set was active somewhere.
PLK1 PBD inh: PLK1 (human) polo-box domain binding inhibition | P53350 | Plk1 PBD binding of FITC phosphopeptide, fluorescence polarization | Potency, µM, for the others: max response, negative = inhibition, most hits filed as inhibitors | hit rate 2.8% among 360,000 | AID 720504; further: potency means the concentration at half of the fitted maximal effect; series mostly up to about 57 µM; on the % scale 0 is the no-effect control and ±100 the full control effect; nearly all actives have a fitted effect of over 65% in size
PI5P4K alpha inh: inhibitors of human PI5P4K alpha; P48426; PI5P4Kalpha enzyme, ADP-Glo luminescence, 60 min; hits give low values; max response, %; hit rate 1.2% among 330,000; AID 652105; active means max response of -50% or lower; inconclusive means between -30% and -50%; inactive means -30% or higher; further: value at the top dose of about 77 µM; on the % scale 0 is the no-effect control and ±100 the full control effect
Target sequence (P48426 whole entry, looked up): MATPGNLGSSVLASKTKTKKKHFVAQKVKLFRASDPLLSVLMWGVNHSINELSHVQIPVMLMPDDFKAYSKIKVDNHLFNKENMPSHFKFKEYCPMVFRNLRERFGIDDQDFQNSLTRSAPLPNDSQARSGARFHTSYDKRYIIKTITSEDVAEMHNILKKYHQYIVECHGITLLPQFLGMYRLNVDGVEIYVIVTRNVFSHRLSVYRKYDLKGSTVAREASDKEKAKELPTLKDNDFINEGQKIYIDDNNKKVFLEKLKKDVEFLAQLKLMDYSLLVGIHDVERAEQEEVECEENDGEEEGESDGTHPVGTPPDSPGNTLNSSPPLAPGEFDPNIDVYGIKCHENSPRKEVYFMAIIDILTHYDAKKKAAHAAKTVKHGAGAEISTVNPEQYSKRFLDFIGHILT
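Compounds were pin-transferred onto PI5P4Kalpha and substrate in HEPES pH 7.4 buffer with EGTA, CHAPS and 5% DMSO. ATP (5 microM final) started the reaction, which ran 60 minutes at room temperature before ADP-Glo detection.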
HP1b chromo inh: inhibitors of HP1-beta chromodomain binding to methylated histone tails | P83916 | AlphaScreen HP1-beta / biotin-H3K9me3 peptide binding | Potency, µM (top dose mostly 114 µM), for inactives: top-dose activity change, negative = inhibition, hits mostly inhibitors | hit rate 0.56% among 390,000; further: potency means the concentration at half of the fitted maximal effect; nearly all actives have a fitted effect of over 70% in size
Target sequence (P83916 whole entry, looked up): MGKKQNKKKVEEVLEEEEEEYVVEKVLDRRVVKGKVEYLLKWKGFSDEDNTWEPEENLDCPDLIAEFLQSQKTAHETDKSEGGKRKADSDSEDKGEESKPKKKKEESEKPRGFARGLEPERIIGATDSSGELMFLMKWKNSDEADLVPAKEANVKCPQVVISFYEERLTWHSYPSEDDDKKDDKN
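HP1-beta protein (50 nM final) preincubated 30 min at room temperature with biotinylated H3(1-18)K9me3 peptide (50 nM) in PBS pH 7.4, 0.01% Tween-20, then compound added for 30 min. AlphaScreen streptavidin donor/nickel chelate acceptor beads (10 ug/mL final), 30 min dark, luminescence read.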
BAZ2B block: inhibitors of human BAZ2B bromodomain; Q9UIF8; AlphaScreen BAZ2B-H3K14Ac peptide displacement; Potency, µM (doses to about 114 µM), inactives show at the highest dose activity change, negative = inhibition, usual class: inhibitors; hit rate 4.4% among 360,000; further: potency means the concentration at half of the fitted maximal effect; on the % scale 0 is the no-effect control and ±100 the full control effect; nearly all actives have a fitted effect of over 60% in size
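BAZ2B 50 nM plus b-H3(5-23)K14Ac 50 nM, PBS pH 7.4/0.01% Tween-20, 30 min RT; compound added (max 110 uM), 30 min RT; streptavidin donor/Ni-chelate acceptor beads 10 ug/mL final, 20 min dark; AlphaScreen read.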
G9a block: blocks human histone lysine methyltransferase G9a; Potency, µM (top dose mostly 102 µM), for the others: at the highest dose activity, negative = inhibition, actives largely listed as inhibitors; Q96KQ7; AID 504332; G9a H3K9 monomethylation, AlphaScreen, 2 h; hit rate 8.8% among 350,000; further: potency means the concentration at half of the fitted maximal effect; on the % scale 0 is the no-effect control and ±100 the full control effect; nearly all actives have a fitted effect of over 75% in size
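Methyltransferase reactions run at room temperature for 2 h (20 nM enzyme, 500 nM biotin-H3K9 peptide, 20 uM SAM) after a 15 min compound preincubation; product detected by AlphaScreen beads and anti-H3K9me1 antibody.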
JMJD2A Tudor: blocks the human JMJD2A Tudor domain. AlphaScreen JMJD2A-Tudor / H3K4me3 peptide binding. Potency, µM (series often up to 114 µM), for the others: at the top dose activity change, negative = inhibition, actives largely listed as inhibitors. hit rate 4.4% among 390,000. AID 504339; further: potency means the concentration at half of the fitted maximal effect; on the % scale 0 is the no-effect control and ±100 the full control effect; nearly all actives have a fitted effect of over 50% in size
* hit, by the source's call; ? = inconclusive; nt = no result shown; [ ] = another dose, or the depositor's remark. Unless noted, the call rests on the fitted dose curve; in most records, active means well fitted curve in the direction sought with a large enough effect; inconclusive means small, poorly fitted or top-dose-only effect, or another doubt; inactive means no such curve, though single readings can be large; an effect the other way counts as inactive or inconclusive.

SMILES | PLK1 PBD inh | PI5P4K alpha inh | HP1b chromo inh | BAZ2B block | G9a block | JMJD2A Tudor
Cc1ccc(/C=N/NC(=O)c2ccccc2OCc2cccc(Br)c2)o1 | -19% | -18 | ? | -39% | 25µM* | -36%
CC(/C=N/Nc1nnc(C)c(=O)[nH]1)=C\c1ccccc1 | -4% | nt | 17% | -42% | 10µM* | -21%
O=C(Nc1cccc(Oc2ccccc2)c1)c1ccc(-n2cncn2)c2ccoc12 | 2% | 5 | nt | nt | nt | nt
COc1cnc(-c2ccccn2)nc1Oc1ccc(Cl)c2ccccc12 | 1% | 15 | 19% | -37% | 24% | -35%
CN(C)CCCN(C(=O)c1ccc(S(=O)(=O)N2CCCC2)cc1)c1nc2ccc(Br)cc2s1 | 1% | -1 | 14% | ? | 50µM* | ?
O=C(c1ccc2c(c1)[nH]c(=S)n1c3ccccc3nc21)N1CCN(c2cccc(Cl)c2)CC1 | -3% | -2 | 29% | -13% | ? | -5%
S=C(NCc1ccc(Cl)cc1)Nc1ccccc1Cl | -6% | -7 | 39% | -2% | 29%[59 µM] | 2%
COc1ccc(-c2nc(C)ncc2-c2ccccc2)c(O)c1 | -6% | 2 | 22% | -6% | 16% | -18%
COc1cccc(/C=N/Nc2ccc([N+](=O)[O-])cn2)c1O | 6% | -11 | 414% | 40µM* | 95% | ?
BrC(/C=N/N1CCN(Cc2ccccc2)CC1)=C/c1ccccc1 | -10% | 5 | -18% | ? | ? | 40µM*
O=C(Nc1ccc(S(=O)(=O)N2CCCc3ccccc32)cc1)C1CCCO1 (stereo not drawn) | -9% | nt | 7% | 4% | 45µM* | -25%
O=C(Nc1ccc(C(=O)O)cc1)/C(=C\c1ccc2c(c1)OCO2)NC(=O)c1ccc(Br)o1 | 27µM* | 6 | -13% | -4% | 2% | 45µM*
CCN(CC)c1ccc2cc(-c3nc(-c4ccccc4)no3)c(=O)oc2c1 | nt | nt | 25% | 1% | 57%[59 µM] | 1%
CCn1c(=O)c2cc(C(=O)NCc3cc(OC)ccc3OC)sc2c2ccccc21 | nt | nt | 46% | -19% | -3%[59 µM] | -22%
COC(=O)c1ccc(CSc2ccc3nnc(-c4cccnc4)n3n2)o1 | nt | nt | nt | -15% | 25µM* | nt
CCCNC(=O)c1cn(CC)c2cc(N3CCN(C)CC3)c(F)cc2c1=O | -4% | 5 | 20% | 4% | -12%[12.7 µM] | 0%
COc1cccc(-c2ccc(C3=CC(=O)CC(C)(C)C3=O)cc2)c1OC | 2% | 6 | nt | nt | nt | nt
Cc1cc2nc(C(C)(C)C)c(CC3CCCCC3)n2c(C)c1Br | 3% | 2 | nt | nt | nt | nt
CCOc1ccc(Nc2ccc(S(=O)(=O)N3CCOCC3)cc2[N+](=O)[O-])cc1 | -2% | 1 | nt | nt | nt | nt
CCN(CC)CCNC(=O)c1cc(-c2ccco2)nc2ccccc12 | ? | -15 | -2% | -29% | 32µM* | 63µM*
O=C(CCOc1ccccc1)N(Cc1cccnc1)c1nc2ccc(F)cc2s1 | nt | nt | 13% | -10% | ? | -9%
Cc1ccc(Nc2cccccc2=O)cc1 | 9.5µM* | ? | -24% | -11% | -11% | ?
CCN(CC)S(=O)(=O)c1ccc(C(=O)NC2=C(C(=O)OC)SCC2)cc1 | 0% | nt | -15% | ? | 22%[12.7 µM] | 40µM*
O=C(O)c1cc(=O)[nH]c(=O)[nH]1 | nt | nt | nt | nt | 12%[59 µM] | nt
CN(C)c1ccc(NC(=O)c2ccc3nc[nH]c3c2)cc1 | -8% | -14 | 15% | 45µM* | ? | -34%
SMILES | PLK1 PBD inh | PI5P4K alpha inh | HP1b chromo inh | BAZ2B block | G9a block | JMJD2A Tudor
COc1cc(NCCCCC(C)N)c2nccc(C)c2c1 (stereo not drawn) | -3% | -12 | nt | nt | nt | nt
Cc1ccc(N(C)S(=O)(=O)c2cccc(C(=O)NC3=NCCS3)c2)cc1 | -8% | 0 | 32% | -21% | -32%[59 µM] | -21%
O=C(Nc1ccccc1N1CCCC1)C1CCCO1 (stereo not drawn) | -11% | 5 | 27% | -28% | 28µM* | -13%
Cc1ccc(-n2nc(C)c3c(C(=O)Nc4ccc(Br)c(C)c4)cc(C)nc32)cc1 | nt | nt | 68% | 17%[57.1 µM] | 6%[59 µM] | 10%
OCCCNc1ccccc1 | nt | nt | nt | nt | 1%[12.7 µM] | nt
COc1ccc(CCNC(=O)CSCc2nc(-c3cccc(C)c3)oc2C)cc1OC | nt | nt | 7% | -26% | ? | -25%
O=S(=O)(NCCN1CCOCC1)c1cccs1 | 2% | 2 | 35% | -1% | 40µM* | -10%
CCCn1c(/C=C/c2ccccc2)nc2ccccc21 | -1% | nt | 170% | 156% | 71%[59 µM] | 110%
CCOC(=O)CC(=O)CSc1nc(N)c(C#N)c(-c2ccc(F)cc2)c1C#N | -8% | nt | 11% | 5% | 16% | -23%
O=C(CSc1ccc2nc(-c3ccccc3)cn2n1)Nc1ccccc1 | nt | nt | 14% | 4% | -19%[59 µM] | -3%
COc1ccc(/C=C/C(=O)NC(=S)NNC(=O)c2cccnc2)cc1 | -2% | -18 | 10% | 2% | ? | -17%
CC(=O)Nc1cccc(NC(=S)Nc2ccc(F)c(Cl)c2)c1 | 30µM* | -9 | 12% | -20% | ? | -34%
COc1cc(OC)cc(C(=O)NCCSc2c[nH]c3ccccc23)c1 | -8% | -5 | 3% | -28% | 45µM* | -31%
N#Cc1nc(COc2ccc(Cl)cc2Cl)oc1N1CCOCC1 | -2% | nt | -39% | 45µM* | ? | ?
CCn1c(-c2ccc3[nH]c(C)c(C)c3c2)n[nH]c1=S | -8% | nt | -26% | ? | 2.8µM* | 22µM*
C#CCOCCOCCOCCNc1nc(OC)nc(N2CCN(C(=O)[C@H](CCC(=O)O)n3cc(C(N)CO)nn3)CC2)n1 (stereo partly drawn) | 7% | 2 | -12% | 79µM* | -6%[2.33 µM] | 79µM*
Cc1cccc(NC(=S)NNC(=O)c2nn(C)cc2Cl)c1 | -13% | -1 | 20% | 3%[57.1 µM] | 35µM* | -29%
CN(C)c1ccc(NC(=O)c2ccc(N3CCOCC3)nc2)cc1 | -15% | -11 | -14% | ? | 7.9µM* | ?
